According to PubChem BioAssay (NCATS):
Records with an inconclusive call do not appear. Calls of active or inactive are those of the source. Unless noted, calls follow the shape of the dose curve; as a rule, active = well fitted curve in either direction with a large enough effect (not every such curve was filed as active); inconclusive = small, poorly fitted or top-dose-only effect, or another doubt; inactive = flat fitted curve, though single readings scatter.

Columns and labels:
[1] = Stat Signaling Pathway (AID 446); details: ME-180 (cervical carcinoma) SIE beta-lactamase reporter, IL-6 stimulated, 5 h; at 38 µM (top of the series) unless noted;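 also: ME-180 cervical cancer cells given 40 pM IL-6 alongside compound; SIE-controlled beta-lactamase reporter measured as 460/530 nm FRET emission ratio; % is scaled to controls: 0 for no effect and ±100 for the full control effect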
Procedure, shortened: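 Normalization used AC90 stimulation (300 pM IL-6) and AC90 inhibition (125 nM pan-JAK inhibitor at 40 pM IL-6). The underlying signal is SIE-driven beta-lactamase in ME-180 cells after 5 h IL-6 exposure with compound.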

[2] = molecular target: Glucocorticoid receptor (Homo sapiens) (UniProt P04150); test: GR-GFP Redistribution (AID 450;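 active = compounds whose dose series gives a full or clear partial fitted curve of increased nuclear translocation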; also: potency is read from the fitted curve at half-maximal effect); details: U2OS GR-GFP nuclear translocation, laser cytometry, 2 h
Glucocorticoid receptor (Homo sapiens), sequence (P04150 whole entry, looked up, the tested form may be a part): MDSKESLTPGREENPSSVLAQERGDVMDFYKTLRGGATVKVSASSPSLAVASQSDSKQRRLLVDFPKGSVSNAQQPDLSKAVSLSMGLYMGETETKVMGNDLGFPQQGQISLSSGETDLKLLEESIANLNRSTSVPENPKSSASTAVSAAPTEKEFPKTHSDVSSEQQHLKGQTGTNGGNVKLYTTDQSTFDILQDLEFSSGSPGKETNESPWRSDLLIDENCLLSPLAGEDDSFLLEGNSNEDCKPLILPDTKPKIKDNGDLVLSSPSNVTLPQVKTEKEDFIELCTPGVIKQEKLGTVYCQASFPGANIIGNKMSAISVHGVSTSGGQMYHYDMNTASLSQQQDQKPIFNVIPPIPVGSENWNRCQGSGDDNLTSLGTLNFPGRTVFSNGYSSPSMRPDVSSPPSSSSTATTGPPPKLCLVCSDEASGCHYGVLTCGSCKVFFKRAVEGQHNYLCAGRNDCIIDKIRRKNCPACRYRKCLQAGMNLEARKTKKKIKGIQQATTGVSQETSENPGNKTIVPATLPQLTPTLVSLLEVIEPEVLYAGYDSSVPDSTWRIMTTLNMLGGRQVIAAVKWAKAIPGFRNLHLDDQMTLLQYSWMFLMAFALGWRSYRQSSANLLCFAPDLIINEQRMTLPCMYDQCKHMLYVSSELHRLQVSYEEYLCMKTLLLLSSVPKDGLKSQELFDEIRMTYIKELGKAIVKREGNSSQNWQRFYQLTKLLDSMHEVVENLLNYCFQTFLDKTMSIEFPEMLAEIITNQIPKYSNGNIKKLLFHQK

[3] = molecular target: Glucocorticoid receptor (Homo sapiens) (UniProt P04150); test: GR-EFC Redistribution (AID 451; calls by dose curve; also: potency is read from the fitted curve at half-maximal effect); details: CHO-K1 GR-EFC translocation, beta-gal luminescence, 2 h
Procedure, shortened: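 CHO-K1 cells expressing nuclear EA and GR-ED fragments of b-gal; compounds titrated up to 46 uM final, 2 h at 37 C. GR nuclear translocation read as complemented b-gal luminescence after 1 h RT detection.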

[4] = molecular target: Mitogen-activated protein kinase 10 (Mus musculus) (UniProt Q61831); test: JNK3 AlphaScreen Assay (AID 530);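 also: kinase came from lysate of stimulated human HepG2 cells; signal reports phosphorylation of biotinylated GST-cJun 1-79 at Ser73 with 10 µM ATP; % is scaled to controls: 0 for no effect and ±100 for the full control effect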
Procedure, shortened: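 Activity was read by AlphaScreen after JNK3-containing HepG2 lysate (cytokine pre-activated) phosphorylated biotinylated GST-cJun with 10 uM ATP at room temperature. Phospho-Ser73 cJun antibody with Protein-A acceptor beads provided detection.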

[5] = molecular target: 3',5'-cyclic-AMP phosphodiesterase 4B (Homo sapiens) (UniProt Q07343); test: qHTS Assay for Inhibitors of PDE-IV (AID 607; active = well fitted activation curve with a large enough effect in the main read-out, with a control signal flat, not every such curve was filed as active; also: % of control where 0% means no effect)
3',5'-cyclic-AMP phosphodiesterase 4B (Homo sapiens), sequence (Q07343 whole entry, looked up): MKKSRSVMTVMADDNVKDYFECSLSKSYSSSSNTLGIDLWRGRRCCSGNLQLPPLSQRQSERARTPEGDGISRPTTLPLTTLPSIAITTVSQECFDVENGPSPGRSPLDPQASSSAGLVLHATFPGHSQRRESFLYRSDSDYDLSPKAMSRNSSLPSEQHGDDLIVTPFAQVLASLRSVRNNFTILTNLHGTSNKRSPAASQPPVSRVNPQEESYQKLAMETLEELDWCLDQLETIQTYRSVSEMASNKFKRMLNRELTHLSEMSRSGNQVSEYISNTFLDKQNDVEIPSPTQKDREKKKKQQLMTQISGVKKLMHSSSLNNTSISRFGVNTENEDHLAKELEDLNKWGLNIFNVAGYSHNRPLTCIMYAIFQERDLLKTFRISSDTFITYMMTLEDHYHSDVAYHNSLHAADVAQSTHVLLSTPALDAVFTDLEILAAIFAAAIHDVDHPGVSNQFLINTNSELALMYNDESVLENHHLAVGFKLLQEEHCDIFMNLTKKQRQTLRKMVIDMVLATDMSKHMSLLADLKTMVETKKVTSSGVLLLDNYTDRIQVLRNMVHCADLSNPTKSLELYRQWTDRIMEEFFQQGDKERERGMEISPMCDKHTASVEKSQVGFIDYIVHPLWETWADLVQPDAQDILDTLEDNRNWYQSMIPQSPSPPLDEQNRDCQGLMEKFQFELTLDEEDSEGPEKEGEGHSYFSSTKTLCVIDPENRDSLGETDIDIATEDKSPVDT
Procedure, shortened: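 HEK293 ACTOne cells with CNG channel (1000/well), endogenous PDE4; membrane potential dye, compounds up to 22.9 uM final. Fluorescence Ex 535/Em 590; RO 20-1724 (100 uM final) as reference.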

O=C(O)C1CCNCC1
inactive: activity, negative = inhibition [1] -8.76% | Potency [2] > 46 µM | Potency [3] > 46 µM | outcome [4] | Potency [5]

COc1ccc2c(c1)c(CC(=O)O)c(C)n2C(=O)c1ccccc1
inactive: activity, negative = inhibition [1] -19% | Potency [2] > 46 µM | Potency [3] > 46 µM | outcome [4] | Potency [5]

[Li+]
inactive: activity, negative = inhibition [1] -7.38% | Potency [2] > 46 µM | Potency [3] > 46 µM | outcome [4] | Potency [5]

N=C(N)c1ccc(N)cc1
inactive: activity, negative = inhibition [1] -11.4% | Potency [2] > 46 µM | Potency [3] > 46 µM | outcome [4] | Potency [5]

O=C(O)c1ccccc1Nc1ccccc1
inactive: activity, negative = inhibition [1] -15.6% | Potency [2] > 46 µM | Potency [3] > 46 µM | Potency [5]

Fc1ccc(CN(C2=NCCN2)c2c(Cl)cccc2Cl)cc1
inactive: activity, negative = inhibition [1] -4.64% | Potency [2] > 46 µM | Potency [3] > 46 µM | outcome [4] | Potency [5]

Cn1cc(C(=O)OCC2CCN(CCNS(C)(=O)=O)CC2)c2ccccc21
inactive: activity, negative = inhibition [1] -18.9% | Potency [2] > 46 µM | Potency [3] > 46 µM | outcome [4] | Potency [5]

O=C(c1ccc2c(c1)OCCO2)N1CCCCC1
inactive: activity, negative = inhibition [1] 25% | Potency [2] > 46 µM | Potency [3] > 46 µM | outcome [4] | Potency [5]

Cc1nc2c(OCc3ccccc3)cccn2c1CC#N
inactive: activity, negative = inhibition [1] -13.9% | Potency [2] > 46 µM | Potency [3] > 46 µM | outcome [4] | Potency [5]

Cn1c(=O)c2[nH]c(-c3ccc(S(=O)(=O)O)cc3)nc2n(C)c1=O
inactive: activity, negative = inhibition [1] 18% | Potency [2] > 46 µM | Potency [3] > 46 µM | outcome [4] | Potency [5]
